Sampled rows, rich in hits. Any-hit rate of the full collection: about 1.4%.
BRCA1 expr up: increases BRCA1 expression. AID 624202. Potency, µM (top dose mostly 46.1 µM), without a hit: top-dose activation, usual class: activators. MCF7-BRCA1-FFLuc reporter, luminescence, 48 h; response scale: scaled: vehicle 0%, 10 µM genistein 100%. hit rate 1.1% among 380,000; further: potency means the concentration at half of the fitted maximal effect; nearly all actives have a fitted effect of over 80% in size
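First, MCF7-BRCA1-FFLuc cells (2000/well) attach for 2 h; next, compounds are pin-added and incubated 48 h at 37 °C; finally, luciferase reagent is added and luminescence read after 15 min.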
Chronic BCR inh: inhibitors of chronic active B-cell receptor signaling; ABC-DLBCL IkBa-CBG/CBR reporter, luminescence ratio, 4 h; Potency, µM (series often up to 46.1 µM), for the others: at the top dose activity change, negative = inhibition, actives largely listed as inhibitors; hit rate 0.05% among 340,000; active means well fitted inhibition curve with a large enough effect in the signal ratio, with a control signal flat, not every such curve was filed as active; inconclusive means small, poorly fitted or top-dose-only effect, or effect the other way, or a change in a side signal; the % refers to the signal ratio;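 further: potency means the concentration at half of the fitted maximal effect; plate controls were basal doxycycline-induced cells for no effect and cells given 10 µM MG132 for full effect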
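Doxycycline induced both beetle luciferases in TMD8 lymphoma cells; IKK-driven degradation limits the IkappaBalpha-fused green signal, while red luminescence normalises for cell number and nonspecific effects. Compounds tested up to 46 uM, 4 hrs.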
N370S GC mod: inhibitors or activators of N370S glucocerebrosidase for Gaucher disease; P04062; N370S GC spleen homogenate, 4MU-glucoside fluorescence; Potency, µM (highest dose often 59.4 µM), inactives show at the top dose activity change, negative = inhibition, most hits filed as inhibitors; hit rate 0.092% among 330,000; AID 2101;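 further: potency means the concentration at half of the fitted maximal effect; 0% = full enzyme activity and -100% = no enzyme basal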
Integrin act MD: activates integrin-mediated alleviation for muscular dystrophy; AID 624291; hit rate 0.064% among 350,000; Potency, µM (highest dose often 38.3 µM), inactives show at the highest dose activation, actives largely listed as activators; alpha7betagal myoblasts, beta-gal FDG fluorescence, 48 h;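 further: potency means the concentration at half of the fitted maximal effect; 100% = response of the positive control SU9516; nearly all actives have a fitted effect of over 60% in size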
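alpha7betagal+/- myoblasts (passage 13, 250/well) treated 48 h at 37C with compounds at 1:260 dilution of DMSO stock. Lysed, then beta-galactosidase activity read as FDG fluorescence (ex 480/em 540) after 30 min, with pre-read for autofluorescence.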
IL2 activator: activates IL-2 in a cell-based reporter assay; AID 652025; activation, % (series mostly up to about 46 µM); hit rate 0.065% among 360,000; IL-2 activation reporter assay, cell-based qHTS; stimulated with anti-CD3/CD4/CD28 beads; in transgenic mouse T cells; in the data active means activation above about 50%; inconclusive means mostly about 30% to 49%; further: 0% is about no effect
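Unstimulated transgenic mouse T cells; 60-min compound exposure; bead-based TCR/CD4/CD28 stimulation; 18 h culture, 37 degrees C; dual fluorescence (EGFP, DsRed) plate cytometry.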
Nrf2 ARE act: Nrf2 pathway activation | AREc32 ARE-luciferase reporter (MCF7-derived line), luminescence, 24 h | Potency, µM (titrated, usually from 46.1 µM), for inactives: at the top dose activation, hits mostly activators | hit rate 0.31% among 410,000 | AID 624171; further: potency means the concentration at half of the fitted maximal effect; % of control where 0% means no effect; nearly all actives have a fitted effect of over 65% in size
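AREc32 cells carrying an ARE-driven firefly luciferase, 1000 cells/well in OPTI-MEM with 5% FBS, dosed after overnight attachment and incubated 24 hr at 37 deg C. Steady-Glo luminescence read after 30 min at RT.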
* = called active by the depositor; ? = inconclusive; . = not tested or not shown; [ ] = another dose, or the depositor's remark. Unless noted, the call rests on the fitted dose curve; in most records, active means well fitted curve in the direction sought with a large enough effect; inconclusive means small, poorly fitted or top-dose-only effect, or another doubt; inactive means no such curve, though single readings can be large; an effect the other way counts as inactive or inconclusive.

SMILES	BRCA1 expr up	Chronic BCR inh	N370S GC mod	Integrin act MD	IL2 activator	Nrf2 ARE act
O=C(O)c1cc(NN=C2CCN(Cc3ccccc3)CC2)ccc1Cl	3.2µM*	?	1%	-17%	-1	2%
Cc1ccc(OCCn2nnc3ccccc32)cc1C	4.5µM*	-9%	3%	-33%	-3	0%[9.22 µM]
CC1(C)CC(=O)C([C@H]2C3=C(CC(C)(C)CC3=O)Oc3ccccc32)C(=O)C1	.	.	2%	.	.	.
Cc1cc(OCc2cc(C(=O)N(C)Cc3ccccn3)no2)cc(C)c1Cl	11µM*	-6%	-1%	10%	-1	4%
Brc1cc(Cc2nnc(-c3ccccc3)o2)c(Br)s1	-22%	-9%	?	10%	0	8.9µM*
O=C(COc1ccc(Br)cc1)c1ccc2c(c1)CCCC2	19%	11%	22%	34%	0	1%
Fc1ccc(-c2nnc(Cc3nnc(-c4ccc(F)cc4)o3)o2)cc1	1%	0%	0%	1%	-2	0%
C/C(=N\Nc1nccnc1Cl)c1ccc(Br)cc1	11%	-18%	-4%	-5%	0	11µM*
Cc1ccc(-c2nc(C=Nc3ccc(O)cc3)c(O)o2)cc1	-20%	?	-22%	-64%	77*	6.3µM*
COc1ccccc1COC(=O)c1ccc(S(=O)(=O)N2CCOCC2)cc1	10%	-1%	.	-22%	1	0%
COc1ccccc1CNC(=O)COC(=O)c1cc(-c2ccco2)nc2ccccc12	-65%	?	1%	-3%	-1	?
Cc1ccc2cc(NC(=O)Cc3ccccc3)ccc2n1	4.5µM*	?	-3%	-25%	0	0%
O=S(=O)(c1ccc(F)cc1)N1CCN(c2nc(-c3ccccc3)nc3ccccc23)CC1	2%	.	.	.	.	.
CC(=O)C1=C(C)OC(N)=C(C#N)C1c1cc([N+](=O)[O-])ccc1Cl (centres undefined)	-3%	?	8%	-71%	-4	13µM*
CC(=O)c1ccc(OCc2cc(C(=O)N(C)Cc3ccccn3)no2)cc1	?	6%	-20%	19%	-2	4%
COc1ccc(C)cc1NC(=O)CCNC(=O)Cn1cnc2ccccc2c1=O	1%	?	-8%	0%	-2	0%
CCc1nc2oc3ccccc3c(=O)c2cc1C(=O)OC	3.2µM*	?	1%	13%	0	?
Cc1c(Cl)cccc1NC(=S)N=Nc1c(O)n(CN2CCOCC2)c2ccccc12	-63%	7.3µM*	1%	-62%	-4	?
Cn1c(/C(C#N)=C/c2ccncc2)nc2ccccc21	-20%	3%	4%	0%	-1	8%
NC(=S)N/N=C1\CC(c2ccc3c(c2)OCCCO3)Oc2ccc(F)cc21 (centres undefined)	-55%	18µM*	-25%	14%	1	5%
CCOC(=O)N/N=C(C)/C=C/c1ccccc1	100%	-2%	0%	-25%	-3	-1%
FC(F)(F)c1ccccc1N/N=C/c1cccnc1	28%	?	4%	0%	0	0%
CCCN1CNc2c(c(=O)[nH]c(=S)n2CCC(C)C)C1	18%	.	.	.	.	.
COCCn1c(C)cc(/C=C2/SC(=O)N(C(C)C(=O)OC)C2=O)c1C (centres undefined)	?	?	2%	-18%	0	6%
Cc1cc(C)cc(NC(=O)c2ccc([N+](=O)[O-])o2)c1	-88%	?	1%	-54%	0	?
SMILES	BRCA1 expr up	Chronic BCR inh	N370S GC mod	Integrin act MD	IL2 activator	Nrf2 ARE act
O=C(Cn1ccn(-c2ccc(F)c(F)c2)c(=O)c1=O)NCc1ccccc1	.	.	.	.	.	0%
Oc1ccc(NC(=S)N=Nc2c(O)[nH]c3ccc(Br)cc23)cc1	-52%	?	-29%	-8%	0	2%
CC1CN(c2ncnc3c2cnn3-c2ccc(Cl)cc2)CC(C)O1 (centres undefined)	3.2µM*	?	5%	3%	3	-1%
COc1cc(NC(=S)Nc2ccccn2)c(OC)cc1Cl	-33%	1%	8%	3%	0	4µM*
COc1ccc2cc(-c3ccon3)ccc2c1	10µM*	?	0%	?	1	3%
CN1C(=O)CSc2ccc(NC(=O)Nc3ccccn3)cc21	4µM*	?	3%	-31%	-2	8%
COCc1nc2oc3ccc(C)cc3c(=O)c2cc1C(=O)OC	3.2µM*	6%	-1%	-30%	0	2%
Cc1ccc(S(=O)(=O)NCCc2csc3nc(-c4ccccc4C)nn23)cc1	0%	?	.	.	.	7%
CC(=O)c1cccc(NC(=O)c2ccc3c(c2)CCCC3)c1	3.5µM*	?	4%	-44%	8	3%
Cc1ccc(-c2cc(C3C4C=CCCC4(C)C(=O)N3Cc3ccccc3)ccc2F)cc1 (centres undefined)	.	.	-3%	.	.	.
O=C(Nc1nc(-c2ccc3c(c2)OCCO3)cs1)c1ccc(Br)o1	5%	.	.	-5%	1	9%
Clc1ccc(CN2C3=NCCCN3c3ccccc32)c(Cl)c1	-17%	0%	-13%	-24%	-2	0%
Cc1ccc(-c2cc3ccccc3nc2N)cc1	10µM*	5%	1%	-10%	0	18%
CCc1oc(C(=O)OC)cc1CSC(=N)N	-10%	?	13%	-28%	-1	-1%
COc1ccc(CNC(=O)COC(=O)CCc2c[nH]c3ccccc23)cc1	0%	-8%	3%	10µM*	1	0%
COc1ccccc1-c1noc(-c2ccccc2)n1	?	?	7%	42%	-4	25%
COc1ccc(CNC(=O)C(C#N)c2nc3ccccc3nc2N2CCN(C)CC2)cc1 (centres undefined)	-26%	-6%	-12%	17%	0	0%
Cc1nn(C)c(Cl)c1S(=O)(=O)N(Cc1ccco1)c1ncnc2nc[nH]c12	8%	.	.	.	.	.
Cc1ccc(NC(=S)c2ccncc2)cc1	5%	6%	0%	29%	2	-1%
COc1ccc2c(Cl)c(C(N)=O)sc2c1	10µM*	?	1%	6%	-2	2%
COc1ccc(-c2nc(-c3ccccc3OC)no2)cc1OC	10µM*	?	-8%	13%	-1	7%
Cc1ccc(S(=O)(=O)NCC(c2ccco2)N2CCOCC2)cc1 (centres undefined)	-21%	-1%	21%	?	-2	1%
Cc1ccc(OCc2nc(-c3ccccn3)no2)c(Br)c1	?	?	-6%[2.35 µM]	14%	-1	-2%
O=[N+]([O-])c1cc([N+](=O)[O-])c2c(=Nc3ccccc3)n(-c3ccccc3)n(O)c2c1	-75%	1%	-6%	-61%	-1	14µM*
O=C(c1ccc2c(c1)N(Cc1ccccc1)C(=O)c1ccccc1S2(=O)=O)N1CCc2ccccc21	.	.	.	.	.	6%
CCOc1ccc(NC(=O)c2cnccn2)cc1	3%	?	5%	15%	1	-1%
Nc1nnc(-c2cccc([N+](=O)[O-])c2)s1	5%	-19%	1%	-21%	1	3%
Cc1c(C(=O)N(CCC#N)c2ccccc2)sc2nc3n(c(=O)c12)CCCC3	2%	9%	-5%	-46%	-4	2%
S=C(NCCc1ccccc1)NCc1cccc(Cl)c1	74%	?	-1%	3%	-4	-1%
COc1ccc(-c2nnc(C3CCN(S(=O)(=O)c4cccc(Cl)c4)CC3)o2)cc1	.	.	.	.	.	5%
